Binding signal data for 42 sequences are collected here from article PMC7819943, “Rice protein-binding microarrays: a tool to detect cis-acting elements near promoter regions in rice”.

The full ranking holds about 35,000 sequences; the median of “fluorescence intensity (a.u.)” is about 10,000, and the highest 2% start at about 52,000. The entries come from a sample that favours the highest values as a whole.

The target of this test is T1, OsWOX13 (Oryza sativa, UniProt Q5QMM3 1-267).
T1 sequence: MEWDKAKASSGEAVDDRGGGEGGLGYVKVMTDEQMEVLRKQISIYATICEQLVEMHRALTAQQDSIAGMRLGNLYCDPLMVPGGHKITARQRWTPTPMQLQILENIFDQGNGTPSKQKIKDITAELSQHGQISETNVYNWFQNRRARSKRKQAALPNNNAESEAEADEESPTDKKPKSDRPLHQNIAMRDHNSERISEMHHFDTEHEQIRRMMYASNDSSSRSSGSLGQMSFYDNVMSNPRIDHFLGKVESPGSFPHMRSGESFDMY
Kind of test: protein-binding microarray (RPBM); PBS, 2% BSA, 51.3 ng/ul salmon testes DNA, 50 uM zinc acetate, 200 nM TF, 25 C, 1 h; high values mean tight binding. To be noted: protein: recombinant; tags: N-terminal polyhistidine and DsRed monomer fusion (pET32a); label: CyDye5-dUTP incorporated in the synthesized complementary strand; 3' TTTTT single-stranded linker to array surface; dsDNA, one strand shown. The procedure, abridged: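 The binding signal is fluorescence intensity per feature, in arbitrary units, read on an Axon 4000B scanner. Polyhistidine- and DsRed-tagged transcription factors (N-terminal fusions) from E. coli BL21-CodonPlus were purified on Ni–NTA and applied at 200 nM for 1 h at 25 °C to a double-stranded, BSA-blocked custom Agilent array in buffer with 50 µM zinc acetate.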
For “CGTGGTCTCTAATTTGTTTTGTTCGTTCTCCTTTCTTGTTCGGAGTCACCTAGTGCAG”, the binding signal was 4660 fluorescence intensity (a.u.).

For “CTTATTCACTTGTGATTGTGATGATTAGCGAACAGAGTTGCGGAGTCACCTAGTGCAG”, the binding signal was 18700 fluorescence intensity (a.u.). Regarding “AGTTAATAACAAGAAATTATTCATTTAAATTTAGGGCAAACGGAGTCACCTAGTGCAG”, the binding signal was 9460 fluorescence intensity (a.u.). With “CATTGATGACACAAAATAGTAGCAACTAAACAAACCAGAACGGAGTCACCTAGTGCAG”, the binding signal was 6690 fluorescence intensity (a.u.). Consider “TATTCAAATCATTTAAGTAATTATTTATTCTTTTCATATCCGGAGTCACCTAGTGCAG”, for which the binding signal is 10000 fluorescence intensity (a.u.).

With “TCAATTGATTATTACTGCCGCTTACTGTCTCCTCTACTGCCGGAGTCACCTAGTGCAG”, the binding signal is 53300 fluorescence intensity (a.u.). For “TTGATTTGAAAGGTACTACCTCTGTTTCAGGTTAGAAAGTCGGAGTCACCTAGTGCAG” the value was 3380 fluorescence intensity (a.u.).

Turning to “ATTTGATCTGATTTGATTAATTTTGCATGCACGCGAATGGCGGAGTCACCTAGTGCAG”, the binding signal is 61700 fluorescence intensity (a.u.). As to “GCATCGGAATTTTGGATGTGATTGCCTGCATCGGATGGATCGGAGTCACCTAGTGCAG”, the binding signal is 18200 fluorescence intensity (a.u.). “GAGCAGCAGCTTAATTGGATCATCGAATCTCGCACCGCCACGGAGTCACCTAGTGCAG”: the binding signal was 4860 fluorescence intensity (a.u.). In the case of “GTAATAATTGATTGGTTCAGAAATTAATCACTAATTGTCCCGGAGTCACCTAGTGCAG”, the binding signal was 65000 fluorescence intensity (a.u.).

In the case of “ATGTGAAATTGAATGCAGTAGTATGCACATGAAACTTGGGCGGAGTCACCTAGTGCAG”, the binding signal was 11300 fluorescence intensity (a.u.). Consider “GGGGATTAATGGATTATAATGTGTCTTATAACTAAAAGGACGGAGTCACCTAGTGCAG”, for which the binding signal was 15100 fluorescence intensity (a.u.). As to “TCTAATTTCTTCCCTTGCAGATTGATCTTGTTAGTGAGCCCGGAGTCACCTAGTGCAG”, the binding signal was 20700 fluorescence intensity (a.u.). As for “CCAAATTAAGTGGAAATTAATTTGCAAGCTGAGAACGATGCGGAGTCACCTAGTGCAG”, the binding signal is 55000 fluorescence intensity (a.u.).

For “GTATGTTATTATATCAATTAGATTTATGCTAGCACTGTCGCGGAGTCACCTAGTGCAG”, the binding signal is 15200 fluorescence intensity (a.u.). For “CATTGATTGGCCAGCCGAGGTCTAGCCTCAACCTAGCGTGCGGAGTCACCTAGTGCAG” the value was 54800 fluorescence intensity (a.u.); for “AGTGGTGATGGGCACAATGGTGATTAGAGTGGCGGAGATCCGGAGTCACCTAGTGCAG”, 7460 fluorescence intensity (a.u.); for “GCCTAATTGCTTAATTAGCAGCCAACGGATTCGATTGATCCGGAGTCACCTAGTGCAG”, 53900 fluorescence intensity (a.u.). For “GGTTGCTGATTGTATCCTTTACTACTAGATCTTGACTGAGCGGAGTCACCTAGTGCAG”, the binding signal is 16300 fluorescence intensity (a.u.). For “AACATTGATTAATATTGGTCAAAATATTTTCAACTCTAAACGGAGTCACCTAGTGCAG” the value was 19200 fluorescence intensity (a.u.). For “TTTAATTAATTTGTTAAATTTTCTGATCGGAATGAGCGGTCGGAGTCACCTAGTGCAG” the value was 63700 fluorescence intensity (a.u.); for “ATTAAGTCTAATTAATCTGTTATTAGCAAATGTTTACTGTCGGAGTCACCTAGTGCAG”, 11100 fluorescence intensity (a.u.).

For “GCACTGATTGAATTGAACTGTATAGAACAAAATGAAATTTCGGAGTCACCTAGTGCAG”, the binding signal was 19600 fluorescence intensity (a.u.). Regarding “AAACGATTGATCACAATCCACGCATCGTGCCTCTCTCGCCCGGAGTCACCTAGTGCAG”, the binding signal is 14300 fluorescence intensity (a.u.).

For “TCCATTTATCCCGATAATTTGTACTACATTTGTATAGGCCCGGAGTCACCTAGTGCAG”, the binding signal was 5670 fluorescence intensity (a.u.).

In the case of “TTTAGATTGCTAAACACACATGTATATATAAGTTTTATTTCGGAGTCACCTAGTGCAG”, the binding signal was 5900 fluorescence intensity (a.u.). For “TCACTGTTATTTAATTATATATATATATATATATTCATGCCGGAGTCACCTAGTGCAG”, the binding signal is 8880 fluorescence intensity (a.u.). In the case of “CATGATTTTACTTTCTTTTCAGGTCTTAGGAGTGAGCTTCCGGAGTCACCTAGTGCAG”, the binding signal was 9930 fluorescence intensity (a.u.). As for “GTCTCGTAATTTTCTGTTGAACTATGTAATTGATTTCTTTCGGAGTCACCTAGTGCAG”, the binding signal was 10500 fluorescence intensity (a.u.).

“TATGTTCTTGATTTGTCCTGTTACATTGCTGACATATGTGCGGAGTCACCTAGTGCAG”: the binding signal is 8650 fluorescence intensity (a.u.). For “GCAATTTGATTTGGCCTGTATATTATTATGTGCAGGGTTCCGGAGTCACCTAGTGCAG”, the binding signal was 13800 fluorescence intensity (a.u.). As for “CATTCTAATTAGCAATGGTCACCACGAATGATTAATGTAGCGGAGTCACCTAGTGCAG”, the binding signal is 28200 fluorescence intensity (a.u.). For “TGCTTTTCATGTTTATTGATTTAGGCGCACCTGTTCTGTTCGGAGTCACCTAGTGCAG” the value was 3190 fluorescence intensity (a.u.); for “TTTGACCTTTGTTCTGATTGCTACAACGAGGGAAAGTTTACGGAGTCACCTAGTGCAG”, 4690 fluorescence intensity (a.u.).

In the case of “CAAGATTGGGCGAGGGAGGGAGGAGTCCAGATCCTGCCTCCGGAGTCACCTAGTGCAG”, the binding signal was 3250 fluorescence intensity (a.u.). For “ATTTTGAAATTTTAATTTTAAAATTACATTTTGGGACAAACGGAGTCACCTAGTGCAG”, the binding signal was 8130 fluorescence intensity (a.u.). As for “ATAATTGGTAAAGATGGATTCAAAATATTATTAATAATTGCGGAGTCACCTAGTGCAG”, the binding signal is 26200 fluorescence intensity (a.u.).

Take “GATAAATTGACAATATTACCAAAATTTTAGTAAGATTGGCCGGAGTCACCTAGTGCAG”: the binding signal is 64900 fluorescence intensity (a.u.). With “TCTCTTACTCTTGTTGATTGACACCGGTCATCAGTAGTTCCGGAGTCACCTAGTGCAG”, the binding signal is 43200 fluorescence intensity (a.u.).

“GCAAATGGATTGTACAACTATGGAAGGGGCAGGTTCGAGGCGGAGTCACCTAGTGCAG”: the binding signal was 5170 fluorescence intensity (a.u.). Take “AGTTATTGACAGTGACTAATCTACCTAATCCGTAGATTAACGGAGTCACCTAGTGCAG”: the binding signal was 12500 fluorescence intensity (a.u.).
